According to the supplement of paper PMC4166925:
± gives the standard deviation of the averaged measurements. Whole data set: some 33,000 sequences, median “E-score (dimensionless, -0.5 to 0.5)” near -0.049, cut for the highest 2% near 0.37. Shown is part of a subset that was picked to be rich in the highest values.

The sequences below were run on T1, PmTbr T-box DNA-binding domain (GST fusion) (assay: PBM E-score of 8-mer (E-score (dimensionless, -0.5 to 0.5)); Tbr is Tbrain of the sea star Patiria miniata (Pm) or the sea urchin Strongylocentrotus purpuratus (Sp); higher = stronger binding preference). Settings: the construct has about 5 more residues each side.
T1 sequence: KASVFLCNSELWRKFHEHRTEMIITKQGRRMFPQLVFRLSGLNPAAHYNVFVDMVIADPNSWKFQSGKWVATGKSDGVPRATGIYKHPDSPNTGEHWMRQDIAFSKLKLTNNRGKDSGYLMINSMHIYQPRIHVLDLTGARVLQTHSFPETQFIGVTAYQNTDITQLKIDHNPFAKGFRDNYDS
Method in brief: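 Universal Agilent oligonucleotide arrays, made double-stranded by primer extension, were incubated with 200 nM GST-fused Tbr T-box DNA-binding domain in PBS (pH 7.5). The protein was expressed in BL21 E. coli at 20 °C and purified by glutathione affinity chromatography. After scanning and quantification, the Universal PBM Analysis Suite assigned an enrichment E-score to each ungapped 8-mer, averaged over duplicate arrays.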

Sequence | PBM E-score of 8-mer
GACACGTC | 0.373 ± 0.021
ACTGTTGA | 0.123 ± 0.062
AACACTGA | 0.182 ± 0.069
AGTGAGAA | 0.421 ± 0.025
AAACACCG | 0.143 ± 0.013
ATGACACA | 0.314 ± 0.0075
CCAGACCA | -0.0405 ± 0.051
TCTATCCA | -0.354 ± 0.0079
CTGTCAAC | 0.338 ± 0.011
AATGTCGA | 0.0192 ± 0.036
GTGTGTAA | 0.214 ± 0.022
CATCGCGA | 0.15 ± 0.043
ATTCGCGG | 0.244 ± 0.039
GGCTTAAA | -0.302 ± 0.016
CGTGAGAC | 0.258 ± 0.044
ACTGTTAC | 0.118 ± 0.043
GATCGCAA | 0.244 ± 0.013
ACGCTTCT | 0.106 ± 0.035
CGTTAACA | 0.372 ± 0.044
CGCAACAC | 0.356 ± 0.033
CCAACACA | 0.241 ± 0.023
GCGCGTGA | 0.322 ± 0.0044
CACAACAA | 0.278 ± 0.0061
AGTGTCAG | 0.384 ± 0.017
AGAAGTCC | 0.0869 ± 0.022

Sequence | PBM E-score of 8-mer
CGTGTCAG | 0.31284 ± 0.00018
ACTAACAC | 0.412 ± 0.007
GGTAACAA | 0.198 ± 0.056
GGGCGAGA | 0.194 ± 0.052
ACTCACAT | -0.0309 ± 0.043
ATCACATC | 0.195 ± 0.058
ACGTAATA | -0.234 ± 0.071
AGGCGCGG | 0.242 ± 0.019
AGTATGCG | -0.0996 ± 0.096
AAGTGGTA | 0.165 ± 0.013
GAAGTTAA | 0.0494 ± 0.064
GGTGCCAC | 0.398 ± 0.015
AAAGTGGT | 0.106 ± 0.042
CTAGGTTC | -0.0841 ± 0.0095
ACCGCAGA | -0.332 ± 0.019
CTGTCAAA | 0.266 ± 0.04
ACCTCACA | 0.423 ± 0.0099
GACAATCC | 0.106 ± 0.018
ACCACCTC | 0.341 ± 0.027
ATTAGGTC | -0.153 ± 0.013
ATTAGCGG | 0.121 ± 0.025
CGTTCAAG | -0.177 ± 0.028
GAAAATAA | -0.0661 ± 0.086
AGCAGGGA | 0.00886 ± 0.045
AGAGTTAT | -0.0216 ± 0.013

Sequence | PBM E-score of 8-mer
ATAGCACA | 0.174 ± 0.035
CACTTGCG | 0.376 ± 0.019
GACCACCA | -0.142 ± 0.031
GAGTGAAA | 0.16 ± 0.1
GAAGTGAA | 0.219 ± 0.011
GGGCGCGA | 0.409 ± 0.02
TACACTCA | -0.0251 ± 0.036
GATGTTGC | -0.0903 ± 0.014
GCTACAGC | -0.2 ± 0.12
GCGGTGTA | -0.136 ± 0.021
CTTCGCTC | 0.00268 ± 0.066
CTCACGCC | 0.3929 ± 0.00041
CACAGCCG | -0.0675 ± 0.11
ACACACAT | 0.288 ± 0.013
GACAGGAA | 0.08894 ± 0.00038
CCAACACG | 0.274 ± 0.0077
TAGAACGA | -0.136 ± 0.028
AAGTCATA | -0.0653 ± 0.022
CCATTAAC | 0.0966 ± 0.0036
ACGGTGCG | 0.309 ± 0.042
CTTAGGAA | -0.24 ± 0.011
GATATAAC | 0.115 ± 0.0035
TCGAAAGA | -0.172 ± 0.05
GAGTGCGA | 0.4088 ± 0.00055
ATGTGCTA | 0.396 ± 0.0083

Sequence | PBM E-score of 8-mer
ATCACACA | 0.418 ± 0.01
AGTGCTTC | -0.15 ± 0.097
CGACACCA | 0.414 ± 0.01
GTGTGCCA | 0.237 ± 0.025
AGATGGAC | -0.281 ± 0.02
AGTTAGGG | -0.128 ± 0.021
TAACCTCA | -0.152 ± 0.0019
ATTGTCAC | 0.427 ± 0.016
CTGACATC | -0.0976 ± 0.035
CCGGAGAA | -0.00469 ± 0.1
CTGTTAAA | 0.23 ± 0.015
CCTCACAC | 0.475 ± 0.005
TGCTCCAA | -0.162 ± 0.04
GTCAAACA | -0.0272 ± 0.074
CACCTAAA | 0.368 ± 0.0085
ACTAGGTC | -0.143 ± 0.0081
GGTTGTCA | 0.342 ± 0.0085
GGTGCGTA | 0.2616 ± 0.00075
GTCGACGA | 0.155 ± 0.015
ATGCTCGG | 0.00834 ± 0.022
AATGCAGG | -0.116 ± 0.0066
TGTGACAA | 0.42 ± 0.028
GATAACAA | 0.212 ± 0.042
ACTGTGAA | 0.378 ± 0.0086
ACACCCCT | 0.4 ± 0.027

Sequence | PBM E-score of 8-mer
CCACACAA | 0.0617 ± 0.024
AACCTCCA | -0.158 ± 0.028
GACCTGCC | 0.148 ± 0.0062
GTCACAAA | 0.118 ± 0.066
CGGTGAGA | 0.236 ± 0.0071
GACGTCTC | -0.235 ± 0.013
AGCAGGTG | 0.414 ± 0.026
CACACCAG | 0.399 ± 0.018
GTAAGCTA | -0.266 ± 0.012
TCACCTCA | 0.437 ± 0.00059
AAGAAGTC | 0.0125 ± 0.0032
AACTGTGG | 0.00267 ± 0.0079
ACTCAAAT | -0.125 ± 0.039
TCTGACAA | 0.112 ± 0.048
ACAGGTCC | 0.0798 ± 0.068
AAACTTGC | 0.122 ± 0.029
CCACCTGG | 0.252 ± 0.0058
ATGTGACC | 0.112 ± 0.052
GTAGGTGA | 0.397 ± 0.02
GTGATAAA | 0.339 ± 0.07
CGTGACAG | 0.27 ± 0.015
CTTAGCGA | 0.184 ± 0.025
CCCGAATC | 0.00343 ± 0.029
GATACTTA | -0.121 ± 0.055
GCTCTATA | -0.25 ± 0.048

Sequence | PBM E-score of 8-mer
ATTCACCA | 0.0566 ± 0.052
ATCACTTG | 0.216 ± 0.045
ACCGTCGT | 0.162 ± 0.045
AATGTCAG | 0.0135 ± 0.012
GGGCACCA | -0.125 ± 0.059
AGGGATAC | -0.319 ± 0.026
CTCACATC | 0.3693 ± 0.0021
AAAAGACT | -0.205 ± 0.034
ATTCGCAG | 0.297 ± 0.024
GCACCTAA | 0.373 ± 0.016
CAACTCTG | 0.16 ± 0.08
AGGATCAT | -0.151 ± 0.0099
GGGGGGCA | -0.327 ± 0.0093
TGTGTTAA | 0.365 ± 0.029
ACAAGTAT | 0.112 ± 0.028
CAAACTGG | 0.102 ± 0.039
ACGTGACG | 0.346 ± 0.0083
CGAGGTAC | -0.1003 ± 0.00044
AACAACAC | 0.363 ± 0.01
AAGTGCTG | 0.283 ± 0.0071
GTGTGATA | 0.46 ± 0.006
ACGCGACG | 0.237 ± 0.016
AGAGCACT | -0.194 ± 0.044
CCTGTCAC | 0.3665 ± 0.0036
CACGTGAC | 0.315 ± 0.0075

Sequence | PBM E-score of 8-mer
AAACTATC | -0.215 ± 0.063
CACACCTG | 0.478 ± 0.0049
ATTCTGAG | -0.131 ± 0.012
GTGACAAA | 0.428 ± 0.029
GTCATCAC | 0.2787 ± 0.00098
GGGTGACC | -0.0479 ± 0.082
TACACATA | 0.115 ± 0.032
CCACCCGC | 0.0903 ± 0.013
ACACGTGT | 0.403 ± 0.023
ATACTTCC | 0.0697 ± 0.018
GCATGTAA | -0.124 ± 0.0041
ACTAGTCA | 0.164 ± 0.044
TCCATCGA | -0.121 ± 0.022
AGACGTAA | -0.2 ± 0.092
ACCGTCAC | 0.288 ± 0.0081
ATCACGCC | 0.372 ± 0.017
ACTGCGAG | 0.179 ± 0.04
CGAAGATC | -0.07 ± 0.0097
CTTGTAGC | 0.0941 ± 0.012
ATTAACAA | 0.173 ± 0.14
ACTCGCCA | 0.144 ± 0.015
ACTGATCG | -0.0574 ± 0.0033
AAATTCTT | -0.155 ± 0.029
ACTTCACA | 0.336 ± 0.011
CAGAAGCG | 0.103 ± 0.04

Sequence | PBM E-score of 8-mer
GTAGGTAA | -0.141 ± 0.024
CAAGGTCA | 0.0991 ± 0.0032
AACACCCG | 0.428 ± 0.0098
AGTTCGCA | 0.378 ± 0.0033
ACAATCTA | -0.0816 ± 0.0069
GGTTCATA | 0.0267 ± 0.028
AAGTTGGA | -0.0116 ± 0.045
AGCCAGAG | -0.0902 ± 0.046
CCGACGCA | -0.0454 ± 0.012
GAGTGTCC | -0.0246 ± 0.07
AACACCTT | 0.4857 ± 0.0013
GGTGGCAA | 0.3882 ± 0.0017
AGCGAACA | 0.0494 ± 0.02
ATAGCACG | 0.358 ± 0.017
AACACTTC | 0.442 ± 0.014
AGTGCCAG | 0.2664 ± 0.0016
TACACCGA | 0.042 ± 0.083
CTGTGTGC | -0.0563 ± 0.038
ACGAATGG | 0.0417 ± 0.027
TTGTTAAA | 0.199 ± 0.035
AAACCCGG | -0.207 ± 0.0074
ATAGGCAT | -0.337 ± 0.021
ACACTTTC | 0.408 ± 0.0072
GGTTAGCA | 0.314 ± 0.027
CAAGGTTC | 0.0603 ± 0.055

Sequence | PBM E-score of 8-mer
ACGTGCCA | 0.367 ± 0.031
GAGCTAGA | -0.00238 ± 0.087
AGAGTGTG | 0.34 ± 0.01
CGCTAACC | 0.256 ± 0.017
CTGGCACA | 0.241 ± 0.0048
GGGTGATA | 0.368 ± 0.0085
CGCTGTTA | 0.0368 ± 0.0067
ATCATCAC | 0.381 ± 0.008
CGTTGACC | 0.0227 ± 0.075
CGAACAGC | 0.0465 ± 0.011
ACACCCGA | 0.422 ± 0.012
CGTGTCCC | -0.0561 ± 0.065
CCACTTTC | 0.104 ± 0.06
AGGGTGAT | 0.197 ± 0.018
ACACTTGC | 0.407 ± 0.013
ACCACACC | 0.361 ± 0.023
AGATTCGG | -0.173 ± 0.036
GTGTCACA | 0.445 ± 0.0066
ACTGCGAT | 0.107 ± 0.048
